# Sampled rows, rich in hits. Any-hit rate of the full collection: about 2.2%.
# aSyn yeast inh – rescues yeast growth from alpha-synuclein toxicity; Yeast expressing alpha-synuclein, growth rescue, BacTiter-Glo, 24 h; 370,000 compounds, 0.14% hits; Potency, µM (doses to about 46.1 µM), actives largely listed as activators; note: nearly all actives have a fitted effect of over 65% in size
#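 Galactose-induced alpha-syn yeast (OD600=0.02, raffinose-pregrown) + pinned cpd, 24 hr, 30 deg C; growth by BacTiter-Glo luminescence. Growth restoration scores as activation.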
# ERG Ets-DNA blk – blocks human ERG Ets domain binding to DNA. P11308. fluorescence polarization, His-ERG Ets domain / labelled DNA. Potency, µM (titrated, usually from 76.9 µM), most hits filed as inhibitors. 370,000 compounds, 0.028% hits. AID 624246; active = well fitted inhibition curve with a large enough effect in the polarisation, with a control signal flat; inconclusive = small, poorly fitted or top-dose-only effect, or effect the other way, or a change in a side signal; inactive = no such curve, though single readings can be large or run the other way; the % refers to the polarisation;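 note: polarization taken with two DNA probes labelled with fluorescein and Texas red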
# Target sequence (P11308 whole entry, looked up, the tested form may be a part): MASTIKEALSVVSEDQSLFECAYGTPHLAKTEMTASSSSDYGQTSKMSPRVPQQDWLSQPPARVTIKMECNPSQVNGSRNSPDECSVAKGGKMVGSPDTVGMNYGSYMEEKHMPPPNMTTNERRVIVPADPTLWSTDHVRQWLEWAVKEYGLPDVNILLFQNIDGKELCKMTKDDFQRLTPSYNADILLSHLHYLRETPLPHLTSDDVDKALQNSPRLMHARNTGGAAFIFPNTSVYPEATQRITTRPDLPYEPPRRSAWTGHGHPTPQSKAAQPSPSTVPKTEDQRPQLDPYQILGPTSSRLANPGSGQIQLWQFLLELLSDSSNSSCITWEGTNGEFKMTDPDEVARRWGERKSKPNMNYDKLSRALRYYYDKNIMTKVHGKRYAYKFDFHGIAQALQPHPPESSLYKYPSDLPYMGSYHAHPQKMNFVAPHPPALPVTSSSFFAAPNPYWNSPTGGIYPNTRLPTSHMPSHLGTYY
#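 His-tagged ERG Ets domain (1 uM in the protein solution; 300mM KCl, 50mM Tris-HCl, 1mM EDTA, 1mM DTT, pH 7.5) received compound, then a probe mix of 5 nM fluorescein-DNA and 100nM Texas-615-DNA. Fluorescence polarization was read for both dyes.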
# Abeta rescue – A-beta toxicity reversal in yeast; Potency, µM (highest dose often 46.1 µM), usual class: activators; AID 1347071; yeast expressing A-beta42, growth rescue, OD600, 48 h; response scale: 0% DMSO, 100% iron-clioquinol control; 410,000 compounds, 0.063% hits; note: nearly all actives have a fitted effect of over 55% in size
#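 Growth rescue measured by 600 nm absorbance after 48 h yeast culture at 30 C with compound. Values normalized between DMSO and an equimolar ferric chloride plus clioquinol control.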
# TDP-43 yeast inh – inhibitors of TDP-43 toxicity in yeast; TDP-43 expressing yeast growth rescue, BacTiter-Glo, 24 h; Potency, µM (series often up to 46.1 µM), hits mostly activators; 410,000 compounds, 1.8% hits; note: nearly all actives have a fitted effect of over 50% in size
#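 Galactose-induced TDP-43 yeast, OD600=0.02, compound pinned; 24 hr, 30 deg C; BacTiter-Glo luminescence for growth. Inhibitors of TDP-43 toxicity read as activators.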
# Mito fusion yeast – mitochondrial division inhibition or fusion activation; S. cerevisiae fusion-defective mutant growth rescue, CellTiterGlo 48 h; Potency, µM (top dose mostly 46.1 µM), usual class: activators; 320,000 compounds, 0.23% hits; AID 485298; note: nearly all actives have a fitted effect of over 45% in size
#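 Growth-rescue viability read-out: after 48 h at the non-permissive 37C in glycerol/ethanol YPEG, yeast mitochondrial fusion mutants are measured by CellTiterGlo luminescence; compounds (23 nl pinned per well) restoring growth score as division inhibitors or fusion activators.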
# FUS suppressor – FUS proteinopathy suppression in yeast | S. cerevisiae FUS-expressing, growth rescue, OD600, 24 h | Potency, µM (top dose mostly 76.6 µM), most hits filed as activators | 390,000 compounds, 0.24% hits; note: nearly all actives have a fitted effect of over 55% in size
#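 Yeast expressing FUS under galactose induction, OD 0.005 in 2% galactose medium; compounds in a dilution series, 24 h at 30C. Growth rescue by absorbance at 600 nm; CP55940 positive control, DMSO negative.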
# Numbers stand for hits; – = inactive; ? = inconclusive; · = not tested or not shown. Unless noted, calls come from the whole dose curve; as a rule, active = well fitted curve in the direction sought with a large enough effect; inconclusive = small, poorly fitted or top-dose-only effect, or another doubt; inactive = no such curve, though single readings can be large; an effect the other way counts as inactive or inconclusive.
SMILES,aSyn yeast inh,ERG Ets-DNA blk,Abeta rescue,TDP-43 yeast inh,Mito fusion yeast,FUS suppressor
COc1ccc(CCC(=O)NCc2ccc3c(c2)CCN3C(=O)c2ccccc2)cc1,·,–,–,–,·,–
Clc1cc(Sc2ccc(Br)cc2)nnc1-c1ccccc1,–,–,–,5.01µM,–,–
COc1ccc(NC(=O)Cn2c(=O)n(Cc3ccccc3Cl)c(=O)c3cc(OC)c(OC)cc32)cc1,·,–,–,–,·,–
Cc1ccc(C(=O)Nc2ccccc2)cc1S(=O)(=O)Nc1ccccc1,·,–,–,–,·,–
CC(=O)Nc1ccc(S(=O)(=O)N(C)CC(=O)N/N=C/c2ccc(C(=O)O)cc2)cc1,–,–,–,–,–,–
Cc1ccccc1C(=O)c1c[nH]c(C(=O)N2CCN(c3ccccc3F)CC2)c1,–,–,–,25µM,–,–
CC(=O)Nc1c(Cl)cc2c(c1Cl)Cc1ccccc1-2,–,–,–,–,·,·
CCCNC(=O)C1(C)CCCN(C(=O)Cc2ccc(OC)c(OC)c2)C1 (configuration not stated),–,·,–,–,·,–
CC(C)C(=O)NC(c1ccc(Cl)cc1Cl)c1ccc2cccnc2c1O (configuration not stated),?,–,–,25µM,–,–
Cc1ccccc1NC(=S)c1nc2ccccc2[nH]1,–,–,?,18µM,–,–
CC1(C(=O)N2CCC(Oc3cccnc3)CC2)CC1,·,·,·,·,·,–
C#CCOCCOCCOCCNc1nc(N2CCN(C(=O)CCCCCCCCCCNC(=O)[C@H](CCCCN)n3cc(C[C@@H](C)CC)nn3)CC2)nc(N2CCN(C(=O)CCCCCCCCCCNC(=O)[C@H](CCCN=C(N)N)n3cc(C[C@@H](C)CC)nn3)CC2)n1,–,–,–,–,–,10µM
CCC(C)N=Cc1c(NCc2ccco2)nc2c(C)cccn2c1=O (configuration not stated),–,–,–,18µM,–,–
O=C(Nc1cccc(NC(=O)c2ccccc2Cl)c1)c1ccco1,–,–,–,17.8µM,–,–
C=CCC[C@@H](Cc1ccc(F)cc1)C(=O)OC[C@@H]1CCCN1C(=O)[C@H](CC=C)CC(=O)N[C@H](CO)Cc1ccccc1,?,–,–,?,·,20µM
CN(C(=O)c1ccccc1OCC(=O)Nc1ccc(Br)cc1)c1ccccc1,·,·,·,·,·,–
C[C@H]1C(c2ccccc2F)O[C@]2(C[C@H](O)c3c(ccc4ccccc34)O2)C[C@@H]1O (some centres not stated),·,·,·,·,·,–
O=c1[nH]c2ccccc2c2nc3ccccn3c12,?,–,–,22µM,–,–
CCCSc1ncc(Cl)c(C(=O)N2CCN(c3ccc(OC)cc3)CC2)n1,·,–,–,?,·,?
Cn1c(=O)c2c(nc(SCC(=O)Nc3ccccc3F)n2Cc2ccc(Cl)cc2)n(C)c1=O,–,–,–,–,·,–
Cc1cccc(COC[C@H](CC(C)C)N2CCN(C(=O)c3ccc(C(C)(C)C)cc3)CCC2=O)c1,–,·,–,22µM,·,?
CSc1nc(C)c(Oc2ccccc2)c(=O)n1C,–,–,–,–,–,–
CC(C)Cc1ccc(C(C)C(=O)Nc2ccc(O)cc2)cc1 (configuration not stated),–,–,–,11µM,–,–
Cc1ccc(C)c(N2CCN(C(=O)Cn3cnc4sc(C)c(S(=O)(=O)N5CCN(c6ncccn6)CC5)c4c3=O)CC2)c1,·,–,–,–,·,?
COc1ccccc1-c1cc(NC(C)=O)c2ncc(-c3ccccc3)n2c1,–,·,–,?,·,–
SMILES,aSyn yeast inh,ERG Ets-DNA blk,Abeta rescue,TDP-43 yeast inh,Mito fusion yeast,FUS suppressor
CC1=NN(/C(=N\c2nnc(C)s2)Nc2ccc(C(C)(C)C)cc2)[C@H](c2ccc(C)cc2)S1,–,–,–,35µM,–,?
CC(C)c1ccc(OC[C@@H](O)CN2CCC(C(O)(c3ccccc3)c3ccccc3)CC2)cc1,·,·,·,·,·,–
COc1ccc(Br)cc1CN(C)C(=O)CNC(=O)c1ccc2ccccc2c1,–,–,–,22.4µM,–,–
COc1ccc(NC(=O)C2Cc3c(-c4ccc(Cl)cc4)ccnc3O2)cn1 (configuration not stated),–,·,–,35µM,·,–
CC(C)Nc1nc(NC(C)C)nc(N(C#N)CCOc2ccc(Cl)cc2Cl)n1,–,–,–,–,–,–
CCOC(=O)c1c(NC(=O)C2=C(C)NC(=S)NC2c2ccccc2C(F)(F)F)sc(C)c1C (configuration not stated),–,35µM,–,–,–,–
CCCc1nc(SCC(=O)N2CCCc3ccccc32)c2c(=O)n(C)c(=O)n(C)c2n1,–,–,–,35µM,?,–
CCCN(CCC)C(=O)CSc1nnc2cc(C)c3ccccc3n12,·,–,–,–,·,–
COc1ccc(-c2onc(C)c2C)cc1S(=O)(=O)NCc1ccc(Br)cc1,·,–,–,?,·,–
COc1cccc(C(O)c2nc(-c3cccc(C(F)(F)F)c3)cs2)c1 (configuration not stated),–,·,–,22µM,·,–
CCCc1cc(=O)[nH]c(SCC)n1,–,·,–,–,–,?
O=C(COc1ccc2c(c1)CCC2)NCc1ccc(Cl)cc1,?,–,–,?,–,–
O=C(NNc1nc2ccc(Cl)cc2s1)c1cc(-c2cccs2)nc2ccccc12,?,–,?,4.47µM,–,–
O=C(O)c1ccc(/C=C/C(=O)c2ccc3c(c2)OCCCO3)cc1,–,–,–,–,–,–
COc1ccc(C2=Nn3c(nnc3-c3ccccc3Cl)SC2)cc1OCC1CC1,·,·,–,·,·,–
O=C(N1CCOCC1)N1CC[C@H]2[C@H](CCCN2Cc2cc(F)cc(F)c2)C1,·,·,·,·,·,–
COc1ccc(C)cc1NC(=O)C(Sc1nnc(-c2ccncc2)n1-c1ccc(Cl)cc1)c1ccccc1 (configuration not stated),–,–,–,–,–,22µM
O=S(=O)(Nc1ccc(F)cc1F)c1ccc(Br)s1,·,–,–,20µM,·,–
Cc1cc(C)c(S(=O)(=O)NCC(c2ccco2)S(=O)(=O)c2ccccc2)c(C)c1 (configuration not stated),·,–,–,–,·,–
CCNc1ccc(Br)cc(C(=O)/C=C/c2c(Cl)cccc2Cl)c1=O,–,–,–,–,–,?
Cc1cc(Cl)ccc1OCCCC(=O)N1CCN(S(=O)(=O)c2ccccc2)CC1,–,–,–,14.1µM,?,–
C=CCNc1nc(-c2ccc([N+](=O)[O-])cc2)cs1,–,–,–,?,–,–
Nc1cc([N+](=O)[O-])ccc1OCc1ccccc1,–,·,–,?,·,·
C#CCOCCOCCOCCNc1nc(N2CCN(C(=O)CCCCCCCCCCNC(=O)[C@@H](CCSC)n3cc(CCO)nn3)CC2)nc(N2CCN(C(=O)CCCCCCCCCCNC(=O)[C@H](CCC(=O)O)n3cc(CCCCCN)nn3)CC2)n1,–,–,–,–,–,11.2µM
CCc1ccccc1NC(=O)CSc1nnc(COc2ccccc2Cl)o1,·,?,–,15.8µM,·,–
COc1ccc(S(=O)(=O)N(C)C[C@H]2Oc3ccc(NS(=O)(=O)c4ccccc4)cc3C(=O)N([C@H](C)CO)C[C@@H]2C)cc1,–,–,–,–,·,18µM
COc1ccccc1-c1nc2c(c(SCc3ccc(F)cc3Cl)n1)Cc1c(CO)cnc(C)c1O2,·,–,–,–,·,–
O=C1CC2CCCN2C=C1I (configuration not stated),–,–,–,–,·,–
C(=C\c1ccccc1)/CSc1nnc(Cc2cccs2)n1-c1ccccc1,·,·,·,·,·,–

# Compound activity as filed in PubChem.
